The structures appear in SMILES notation. Values joined by “and” are separate entries in the source; they are usually repeats but may differ in a detail not shown here. Equal entries are not always repeated. Results filed as inconclusive are left out. Active and inactive are the calls of the source. How the source made its calls: active means hit-call score of the fitted dose curve at least 0.9, where 1 is the maximum; inconclusive means response in the unintended direction; inactive means score below 0.9.

This assay deals with Peroxisome proliferator-activated receptor gamma (Homo sapiens) (UniProt P37231). The assay can be described thus: ATG_hPPARg_XSP2: Attagene TRANS-FACTORIAL Multi-Species (XSP2) HepG2 Assay for human Peroxisome Proliferator-activated Receptor gamma (PPARg) (AID 2283829).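 Further: actives raise reporter mRNA above DMSO so AC50 reflects PPARg activation.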 Here is the method: ATG_XSP2_multi-species_TRANS is a cell-based, multiplexed assay created by modifying the existing Attagene TRANS-FACTORIAL system to include a panel of nuclear receptors from some or all the following species: human (Homo sapiens), mouse (Mus musculus), frog (Xenopus laevis), zebrafish (Danio rerio), chicken (Gallus gallus), and turtle (Chrysemys picta). The ECOTOX-FACTORIAL format uses HepG2, a human liver cell line, with measurements taken at 24 hours after chemical dosing in a 24-well plate. Xsp2 included 3 nM 6-alpha-fluorotestosterone and 1.5 nM norgestrel to stimulate the androgen receptor.ATG_hPPARg_XSP2 is one of 29 assay components measured or calculated from the ATG_XSP2_multi-species_TRANS assay. It is designed to make measurements of mRNA induction, a form of inducible reporter, as detected with fluorescence intensity signals by Reverse transcription polymerase chain reaction (RT-PCR) and Capillary electrophoresis technology.The assay endpoint ATG_hPPARg_XSP2 was analyzed in the positive analysis fitting direction relative to DMSO as the negative control and baseline of activity. Using a type of inducible reporter, measures of mRNA for gain-of-signal activity can be used to understand the reporter gene at the transcription factor-level as they relate to the gene PPARg. Furthermore, this assay endpoint can be referred to as a primary readout, because this assay has produced multiple assay endpoints where this one serves a reporter gene function. To generalize the intended target to other relatable targets, this assay endpoint is annotated to the nuclear receptor intended target family, where the subfamily is non-steroidal.
Peroxisome proliferator-activated receptor gamma (Homo sapiens), sequence (P37231 whole entry, looked up): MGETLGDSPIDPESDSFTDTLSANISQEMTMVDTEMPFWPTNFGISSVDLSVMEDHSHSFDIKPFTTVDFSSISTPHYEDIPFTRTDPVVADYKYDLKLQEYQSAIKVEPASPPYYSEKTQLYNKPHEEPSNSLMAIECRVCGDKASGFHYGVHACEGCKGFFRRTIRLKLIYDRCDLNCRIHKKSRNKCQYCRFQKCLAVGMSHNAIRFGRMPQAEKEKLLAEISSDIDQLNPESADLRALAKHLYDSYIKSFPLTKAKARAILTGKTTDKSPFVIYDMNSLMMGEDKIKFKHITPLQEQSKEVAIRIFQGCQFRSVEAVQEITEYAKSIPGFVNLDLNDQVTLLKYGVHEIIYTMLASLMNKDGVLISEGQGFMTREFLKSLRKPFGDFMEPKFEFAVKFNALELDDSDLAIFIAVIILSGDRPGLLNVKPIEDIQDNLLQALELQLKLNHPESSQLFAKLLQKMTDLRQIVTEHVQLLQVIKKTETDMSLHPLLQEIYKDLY
Human liver HepG2 cells are transiently transfected with multiple reporter transcription units (MRTUs) in 6-well plates using FuGene 6 reagent (Roche; 3 ml FuGene/1 mg DNA). The MRTU constructs are regulated by a cis-regulating element (promoter). […] A major difference between the CIS and TRANS system is that in CIS activities of endogenous TFs are measured, whereas the TRANS assay evaluates changes in activities of exogenous, chimeric NR-Gal4 proteins. […] At the end of 24 hour incubation, total RNA was isolated using TriZol reagent (Invitrogen). The isolated RNA is then reverse-transcribed using oligo(dT) primer and Mo-MLV reverse transcriptase (Invitrogen) with DNAse I (Ambion) treatment for 30 min. The one-tenth of the produced cDNA was amplified by PCR using Taq DNA polymerase (Invitrogen) and two reporter sequence-specific primers. The PCR products were fluorescently labeled by primer extension with 6-arboxyfluorescein (6-FAM) 5'-labeled reporter sequence-specific primer (2 min at 95 C, 20 s at 68 C and 10 min at 72 C) and these products were digested with 5U of HpaI (New England Biolabs) for 2h at 37 C. The fragments were purified using Qiaquick PCR columns (Qiagen), analyzed on an ABI 3130xL genetic analyzer (Applied Biosystems) with peak positions identified by using a set of X-rhodamine (ROX)-labeled MapMarker1000 molecular weight standards (BioVentures). The raw capillary electrophoresis data was processed using Attagraph software (Attagene).
For `COP(=O)(OC)O/C(=C\Cl)c1cc(Cl)c(Cl)cc1Cl`, the AC50 was 15 µM (active).
For `Clc1ccc(C2(Cn3cncn3)CC(Br)CO2)c(Cl)c1` (stereo not drawn), the call was inactive.
The same measure, in the same setting: the result for `CC12CC1(C)C(=O)N(c1cc(Cl)cc(Cl)c1)C2=O` (stereo not drawn) reads “inactive”; that for `O=C1C2(Cl)C3(Cl)C4(Cl)C(Cl)(Cl)C5(Cl)C3(Cl)C1(Cl)C5(Cl)C24Cl` (stereo not drawn), “inactive”; that for `C[C@H]1CCCC(=O)CCC/C=C/c2cc(O)cc(O)c2C(=O)O1`, “inactive”.
Still for that read-out and setting: next, `C[C@]12CCC(=O)C[C@@H]1CC[C@@H]1[C@@H]2CC[C@]2(C)[C@@H](O)CC[C@@H]12`: “inactive”.
Turning to `Oc1ccc(-c2ccccc2)cc1`, the AC50 was 63.1 µM (active) and 100 µM (active).
The same measure, in the same setting: the result for `O=S(=O)(c1ccc(Cl)cc1)c1ccc(Cl)cc1` reads 11.4 µM (active) and 6.91 µM (active).
Take `CC1(C)CCC(Cc2ccc(Cl)cc2)C1(O)Cn1cncn1` (stereo not drawn): the result was inactive.
For `Oc1c(I)cc(I)cc1I`, the AC50 was 12 µM (active) and 10.4 µM (active).
For the compound `C[C@]12CC[C@H](O)CC1=CC[C@@H]1[C@@H]2CC[C@]2(C)C(=O)CC[C@@H]12`, the outcome was inactive.
Consider `CC(C)C1CCC(Cc2ccc(Cl)cc2)C1(O)Cn1cncn1` (stereo not drawn), for which the AC50 is 3.93 µM (active).
As for `CC(=O)C=C(C)C`, the outcome was inactive.
